High-throughput results deposited in PubChem BioAssay by National Center for Advancing Translational Sciences (NCATS).
Most compounds without a hit are left out; they make up all but 3.1% or so of the library.
VDR inhibitor: inhibitors of human vitamin D receptor; hit rate 0.93% among 400,000; Potency, µM, inactives show max response, negative = inhibition, hits mostly inhibitors; VDR-SRC2-3 peptide fluorescence polarization, 2 h; also: potency is read from the fitted curve at half-maximal effect; % is scaled to controls: 0 for no effect and ±100 for the full control effect
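Compounds are added to VDR with labelled SRC2-3 coactivator peptide and held 2 h at room temperature. Inhibition of the VDR–peptide interaction is then read as a change in fluorescence polarization.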
uPA surface inh: blocks generation of uPA at the cell surface. AID 540303. Potency, µM (top dose mostly 38.3 µM), for inactives: at the highest dose activity change, negative = inhibition, most hits filed as inhibitors. hit rate 0.31% among 330,000. cell surface uPA generation assay, qHTS; active = well fitted inhibition curve with a large enough effect; inconclusive = small, poorly fitted or top-dose-only effect; inactive = no such curve, though single readings can be large or run the other way; tested in mouse RAW 264.7 cells; also: potency is read from the fitted curve at half-maximal effect; % is scaled to controls: 0 for no effect and ±100 for the full control effect; nearly all actives have a fitted effect of over 55% in size
PTAP TSG101 blk: blocks PTAP/TSG101 interaction to inhibit HIV-1 budding; Q99816; Fluorescence polarization, FITC-PTAP peptide / Tsg101 binding; Potency, µM (series often up to 115 µM), inactives show top-dose activity change, negative = inhibition, hits mostly inhibitors; 340,000 tested, under 10 active; active = well fitted inhibition curve with a large enough effect in the main read-out, with a control signal flat, not every such curve was filed as active; inconclusive = small, poorly fitted or top-dose-only effect, or effect the other way, or a change in a side signal; inactive = no such curve, though single readings can be large or run the other way; also: potency is read from the fitted curve at half-maximal effect; % of control where 0% means no effect
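Fluorescence anisotropy tracks displacement of a FITC-tagged PTAP peptide (50 nM) from the Tsg101 binding domain (10 uM), following a 20 min room-temperature incubation at pH 7.5.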
PLK1 PBD inh: PLK1 (human) polo-box domain binding inhibition | P53350 | Plk1 PBD binding of FITC phosphopeptide, fluorescence polarization | Potency, µM, without a hit: max response, negative = inhibition, usual class: inhibitors | hit rate 2.8% among 360,000 | AID 720504; also: potency is read from the fitted curve at half-maximal effect; series mostly up to about 57 µM; % is scaled to controls: 0 for no effect and ±100 for the full control effect; nearly all actives have a fitted effect of over 65% in size
TSHR antagonist: antagonists of human thyroid stimulating hormone receptor; P16473; TSHR-expressing cells, TSH-stimulated cAMP HTRF, 2 h; hits give low values; activity change, negative = inhibition, % at 11.5 µM; hit rate 0.2% among 330,000; AID 504810;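 active = activity change below a set negative limit, meaning inhibition stronger than a set level, cut at about -70% in these data; inconclusive = activity change between two set negative limits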; also: % is scaled to controls: 0 for no effect and ±100 for the full control effect
Target sequence (P16473 whole entry, looked up): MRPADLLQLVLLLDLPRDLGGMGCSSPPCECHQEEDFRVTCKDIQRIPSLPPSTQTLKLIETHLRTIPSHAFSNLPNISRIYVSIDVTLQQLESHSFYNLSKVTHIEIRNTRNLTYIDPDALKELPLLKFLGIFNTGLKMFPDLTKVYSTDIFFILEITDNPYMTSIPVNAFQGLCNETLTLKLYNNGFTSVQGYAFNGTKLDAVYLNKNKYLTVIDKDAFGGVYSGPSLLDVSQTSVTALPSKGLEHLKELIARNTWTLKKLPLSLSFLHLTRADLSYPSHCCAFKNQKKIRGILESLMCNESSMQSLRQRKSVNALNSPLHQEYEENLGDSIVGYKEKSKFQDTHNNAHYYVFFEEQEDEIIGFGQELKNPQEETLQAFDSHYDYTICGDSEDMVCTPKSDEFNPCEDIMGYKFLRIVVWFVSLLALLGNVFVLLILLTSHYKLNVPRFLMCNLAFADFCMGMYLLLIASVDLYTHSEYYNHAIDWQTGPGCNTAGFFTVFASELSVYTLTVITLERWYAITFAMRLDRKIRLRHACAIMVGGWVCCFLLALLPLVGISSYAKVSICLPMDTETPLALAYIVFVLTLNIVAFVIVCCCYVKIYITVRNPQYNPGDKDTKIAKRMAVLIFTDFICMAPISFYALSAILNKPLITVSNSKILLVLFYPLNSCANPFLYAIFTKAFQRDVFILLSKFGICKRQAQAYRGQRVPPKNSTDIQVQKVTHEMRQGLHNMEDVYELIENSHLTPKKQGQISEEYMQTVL
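Read-out is FRET at 665 nm (cryptate excitation 337 nm) from a cryptate-tagged anti-cAMP antibody, competed by cell cAMP against cAMP-d2. Compounds are tested on freshly harvested TSHR cells challenged with 4nM TSH (EC80) for 2 hours at 37 deg C.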
* hit, by the source's call; ? = inconclusive; nt = no result shown. Unless noted, calls follow the shape of the dose curve; as a rule, active = well fitted curve in the direction sought with a large enough effect; inconclusive = small, poorly fitted or top-dose-only effect, or another doubt; inactive = no such curve, though single readings can be large; an effect the other way counts as inactive or inconclusive.

SMILES | VDR inhibitor | uPA surface inh | PTAP TSG101 blk | PLK1 PBD inh | TSHR antagonist
Oc1ccc(/C=N/Nc2ccnc3cc(Cl)ccc23)c(O)c1O | -10% | 5% | -10% | 2.1µM* | -5
CCNc1nc(NCC)n2c(SCC(=O)Nc3ccccc3OC(F)F)nnc2n1 | 5% | -4% | -3% | -11% | -5
CCOC(=O)CCNCc1ccc(OC)c(OC)c1 | ? | 2% | -2% | 24µM* | 7
COc1ccc(OC)c(S(=O)(=O)Nc2ccc(-c3ccc4nncn4n3)cc2)c1 | -17% | -10% | -2% | 27µM* | -9
COc1cc(CN2c3ccccc3C(=O)CS2(=O)=O)cc(OC)c1 | -5% | -6% | -4% | -9% | -8
COc1ccc(S(=O)(=O)N2CCC[C@H]2C(=O)NC2=NCCS2)cc1 | -5% | 7% | -5% | -9% | 10
NS(=O)(=O)c1ccc(N/N=C/c2ccc(O)cc2O)c([N+](=O)[O-])c1 | 7% | -12% | -4% | -8% | 1
CCCN(C(=O)COC(=O)CSc1ccc([N+](=O)[O-])cc1)C1CCS(=O)(=O)C1 (stereo not drawn) | 89µM* | 1% | -3% | 11µM* | -18
Clc1ccccc1-c1cc(NCc2ccccc2)ncn1 | 45µM* | nt | nt | nt | nt
CCOC(=O)c1sc(=S)n(C)c1NC(=O)c1ccccc1C | ? | 0% | -5% | 6µM* | -3
CC(C)(C)OC(=O)N1CC=C2C(C#N)=C(N)C(C#N)(C#N)C(c3cccs3)C2C1 (stereo not drawn) | 35µM* | -3% | -5% | -17% | -1
Cc1ccc(C(=O)NNc2ncnc3c2cnn3C)cc1 | -3% | -1% | -2% | -6% | 8
CC(C)(C)c1ccc(CN2N=Nc3ccccc3S2(=O)=O)cc1 | 50µM* | -6% | -2% | 13µM* | 3
O=C(Cc1ccccc1F)Nc1cccc(S(=O)(=O)N2CCCCC2)c1 | nt | nt | nt | 3% | nt
C[C@@H]1CCCCO[C@@H](CN(C)CC2CCCCC2)[C@@H](C)CN([C@H](C)CO)C(=O)c2cc(NS(=O)(=O)c3ccc(Cl)cc3)ccc2O1 | nt | nt | nt | -17% | nt
COc1cccc(-c2oc3c(c2C(=O)OCCN(C)C)C(O)CCC3)c1 (stereo not drawn) | nt | nt | nt | -4% | nt
NC(=O)c1c(NC(=O)C2CCCO2)sc2c1CCCCC2 (stereo not drawn) | ? | -2% | -5% | 11µM* | 5
C=CCC(Nc1ccc(OC)cc1)(C(=O)OCC)c1ccccc1 (stereo not drawn) | -3% | nt | nt | nt | nt
CCN1C(=O)[C@H]2[C@H]3CN=C(SCC(=O)c4ccccc4)N3[C@@](C)(C(=O)OC)[C@H]2C1=O | 45µM* | -14% | -4% | ? | 11
Nc1sc(Cc2ccccc2)cc1C(=O)NC1CCCCC1 | nt | nt | nt | 27µM* | nt
Oc1c(Br)cc(Br)cc1/C=N/c1nccs1 | ? | -1% | -13% | 30µM* | -13
CC(=O)Nc1ccc(S(=O)(=O)N[C@@H](C)C(=O)N2CCN(c3ccccn3)CC2)cc1 | ? | 13% | 1% | 12µM* | nt
CC1(CC(=O)Nc2ccccc2)NC(=S)N(c2ccccc2)N1 (stereo not drawn) | -7% | -3% | 1% | 27µM* | 9
Nc1nc(SCC(=O)c2ccc(F)cc2)n[nH]1 | -2% | -2% | -4% | -24% | 2
Oc1ccccc1/C=N/n1cnn(Cc2ccccc2Cl)c1=S | ? | -3% | -2% | 4.7µM* | 0
SMILES | VDR inhibitor | uPA surface inh | PTAP TSG101 blk | PLK1 PBD inh | TSHR antagonist
COC(=O)c1cc(O)cc(OC)c1Oc1cc(C)cc(O)c1C(=O)O | ? | 0.89µM* | -3% | -11% | -9
Cn1c(=O)c(=O)n(C)c2cc(S(=O)(=O)CCC(=O)N3CCOCC3)ccc21 | ? | -1% | 3% | 27µM* | 14
O=C(NCc1ccc(F)cc1)c1cc(Sc2ccc(F)cc2F)nc2ccccc12 | 7% | nt | nt | nt | nt
COc1ccc(F)cc1S(=O)(=O)N1CCCN(S(=O)(=O)c2cc(F)ccc2OC)CC1 | -4% | -3% | -2% | 27µM* | 1
Cc1cc(NC(=O)C2CCCCC2)ncc1NC(=O)c1ccccn1 | 10% | 1% | -4% | -8% | -5
COC(=O)c1ccc(CN2C(=O)NC(Cc3c[nH]c4ccccc34)C2=O)cc1 (stereo not drawn) | -12% | nt | 0% | -8% | -98*
C[C@H](O)CON1C(=O)c2ccccc2C1=O | 10% | nt | nt | nt | nt
COc1cc(C(=O)C(=O)N2CCC(Cc3ccccc3)CC2)cc2ccccc12 | nt | nt | nt | -3% | nt
CN(C)c1nc(=NCc2cccs2)ss1 | ? | -7% | -6% | 5.3µM* | nt
CC(C)(C)C1CCc2c(sc(N)c2C(N)=O)C1 (stereo not drawn) | 79µM* | -2% | 1% | ? | -5
Cc1ccc(-c2[nH]ncc2C(=O)c2ccc(Br)cc2)c(O)c1 | 2% | 5% | -6% | -2% | 1
CCS(=O)(=O)C1=NN2C(=N)/C(=C\c3ccc(OCCOc4cccc(OC)c4)c(OC)c3)C(=O)N=C2S1 | -18% | 2% | 1% | 24µM* | 14
O=C(CSc1ncc(C(F)(F)F)cc1Cl)N1CCN(S(=O)(=O)c2ccc3ccccc3c2)CC1 | ? | nt | -9% | 24µM* | -17
Cc1ccc(-c2cc(C(=O)NN=C3CCCC3)c3ccccc3n2)cc1 | ? | 1% | -5% | -3% | 0
Cc1cc(NC(=O)COC(=O)COc2ccc(Cl)c(C)c2)no1 | nt | nt | nt | 4% | nt
COc1ccc(C(=O)C(CCCCC(CN(C)C)C(=O)c2ccc(OC)cc2)CN(C)C)cc1 (stereo not drawn) | 15% | -13% | -3% | 0% | 26
O=C(Cn1c(=O)sc2ccccc21)NCc1ccccn1 | -21% | -4% | -1% | 21µM* | -6
C=CCCC1CN(CCCC)S(=O)(=O)c2c(F)cccc2O1 (stereo not drawn) | 89µM* | -15% | -7% | 21µM* | nt
O=C(O)COc1ccc2ccccc2c1 | 4% | nt | nt | nt | nt
CCOC(=O)N1CCN(S(=O)(=O)c2cc([N+](=O)[O-])ccc2C)CC1 | 11% | 0% | 0% | -4% | 5
CCCCCCn1c(SCC(=O)OC)nc2c1c(=O)[nH]c(=O)n2C | 22µM* | -4% | -2% | 5.3µM* | 0
COc1ccc(C(=O)CSc2nnc(CNC(=O)c3ccccc3)o2)cc1 | 5% | -18% | -3% | 0% | 13
CCCC/C=C/[C@H](c1ccccc1)[C@H](CO)Cc1ccc([N+](=O)[O-])cc1 | -14% | nt | nt | nt | nt
CC(Oc1cc2oc(=O)c3c(c2cc1Cl)CCCC3)C(=O)NCCN1CCOCC1 (stereo not drawn) | ? | -3% | -6% | 24µM* | 6
C=CCCCCCCCCCCCc1ccco1 | 25µM* | nt | nt | nt | nt
c1ccc(-c2cn3ccccc3n2)cc1 | 2% | -6% | -11% | -7% | nt
Cc1cc2nc(-c3ccc(OCc4ccccc4C)cc3)cc(C(F)(F)F)n2n1 | -30% | nt | nt | nt | nt
O=C1/C(=C/C=C/c2ccco2)SC(=S)N1NS(=O)(=O)c1ccccc1 | -19% | 2% | -1% | 11µM* | -4
COc1ccc(-n2c(=O)c(-c3ccc(Cl)cc3)nc3cnc(N4CCOCC4)nc32)cc1 | 40µM* | nt | nt | nt | nt
O=S(=O)(NCCCCCNS(=O)(=O)c1ccccc1)c1ccccc1 | -22% | 1% | -4% | 30µM* | -5
